# Assay outcomes: PubChem BioAssay, several laboratories
# In the library only some 2.3% were active in any assay of this set; here they are far more common.
# m5-HT2A agonist: mouse HTR2A agonism via beta-arrestin recruitment; P35363; CHO-K1 mHTR2A beta-arrestin complementation, luminescence; percent of 30 µM serotonin response; activation, % at 7.6 µM; 360,000 tested, 0.66% active; AID 624169;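 active means activation above a run cutoff, the mean activation of all tested compounds plus 3 SD, cut at about 14% in these data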;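 further: 0% = plate median of compound wells and 100% = 30 µM serotonin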
# Target sequence (P35363 whole entry, looked up): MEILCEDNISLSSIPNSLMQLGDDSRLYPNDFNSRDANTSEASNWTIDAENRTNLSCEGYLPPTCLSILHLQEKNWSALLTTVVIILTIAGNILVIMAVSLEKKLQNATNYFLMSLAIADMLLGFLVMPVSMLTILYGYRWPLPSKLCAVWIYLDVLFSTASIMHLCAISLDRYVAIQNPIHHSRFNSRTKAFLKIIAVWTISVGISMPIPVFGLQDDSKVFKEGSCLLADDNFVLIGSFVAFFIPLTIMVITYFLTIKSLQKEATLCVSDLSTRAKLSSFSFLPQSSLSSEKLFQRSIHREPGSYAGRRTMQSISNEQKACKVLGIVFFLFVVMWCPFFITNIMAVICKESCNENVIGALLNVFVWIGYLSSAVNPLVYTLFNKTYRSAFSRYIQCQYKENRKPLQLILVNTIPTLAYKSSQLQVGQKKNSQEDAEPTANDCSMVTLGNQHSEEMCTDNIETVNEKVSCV
# NTR1 ag: NTR1 (human) agonism | NTR1-U2OS beta-arrestin-GFP spot imaging, agonist mode | 330,000 tested, 0.17% active | P30989 | activation, % at 20 µM;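 active means activation at or above 40% of the spot to cytoplasm intensity ratio, with at least 20 cells analyzed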;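 further: 0% = DMSO without peptide and 100% = 100 nM NTR1 peptide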
# Beta2AR agonist: agonists of human beta-2 adrenergic receptor inducing internalization; P07550; Am2.2-beta2AR cells, FAP receptor internalization, flow cytometry; response, % (no concentration beside the values); 340,000 tested, 0.43% active;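 active means response above a set limit, near 3 SD of response in nonfluorescent compounds, cut at about 42% in these data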
# Exocytosis inh: lytic granule exocytosis inhibition. TALL-104 LAMP-1 surface exposure, flow cytometry; cells stimulated with thapsigargin and PMA. 360,000 tested, 0.66% active. inhibition, % at 10 µM;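 active means inhibition above about 55%, limit read from the data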
# ABHD5-PLIN5 inh: blocks binding of human ABHD5 to perilipin-5; inhibition, % at 4 µM; Split G. princeps luciferase complementation, luminescence, 4 h; Q00G26+Q8WTS1; AID 602281; 360,000 tested, 0.78% active;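 active means inhibition above the mean inhibition across every tested compound plus 3 SD, cut at about 22% in these data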;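 further: 0% = DMSO only wells and the 100% control is not disclosed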
# MOR ag counter: OPRM1 agonism in mouse HTR2A counterscreen | shares compounds with m5-HT2A agonist | U2OS OPRM1 beta-arrestin PathHunter, luminescence; DMSO 0%, DAMGO 9.3 µM 100% | activation, % at 9.3 µM | 2,300 tested, 5.3% active;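 active means mean activation above the mean of DMSO-only wells plus 3 SD, cut at about 0.5% in these data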
# m5-HT2A ag conf: confirmation of mouse HTR2A serotonin receptor agonists; 2,300 tested, 19% active; shares compounds with m5-HT2A agonist; activation, % at 7.6 µM; CHO-K1 PathHunter beta-arrestin recruitment, luminescence; DMSO 0%, 30 µM serotonin 100%;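 active means mean activation across triplicates above the hit threshold derived in the original primary screen, cut at about 15% in these data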
# Numbers without * were called inactive; x = not tested or not shown; ! = not confirmed by another sample.
SMILES,m5-HT2A agonist,NTR1 ag,Beta2AR agonist,Exocytosis inh,ABHD5-PLIN5 inh,MOR ag counter,m5-HT2A ag conf
COc1ccc2nc3n(c(=O)c2c1)-c1ncccc1C(=O)NC3Cc1ccccc1 (configuration not stated),-1,x,x,5,0,x,x
Cc1ccc(SCn2nnc3ccccc3c2=O)c(C)c1,25*,1,-14,-4,1,0,0
C[C@@H]1CN([C@H](C)CO)C(=O)CCCn2cc(nn2)CO[C@H]1CN(C)C(=O)Nc1ccccc1C(F)(F)F,1,x,x,-2,5,x,x
CCOC(=O)N1CCC(NC(=O)c2ccc3c(Cl)c4c(nc3c2)CCCC4)CC1,18*,6,-5,-2,-1,-1,-3
c1csc(-c2nnc(NC3CCCCC3)c3ccccc23)c1,23*,4,2,0,3,-1,9
COc1ccc2oc(C(=O)Nc3nc4ccccc4[nH]3)c(C)c2c1,149*,6,-1,-1,-1,0,56*
CC(OC(=O)CCCN=C1NS(=O)(=O)c2ccccc21)C(=O)Nc1ccccc1F (configuration not stated),25*,2,2,-8,4,-1,-4
CCc1ccccc1NC(=O)N1CCc2ccccc21,17*,1,6,-9,-5,-1,-4
Cc1ccc2c(c1)N(CC(=O)Nc1ncccc1C)C(=O)C(C(C)C)O2 (configuration not stated),-4,0,0,-11,1,x,x
CN(C)C(=O)C1CCC(=O)N1Cc1cccs1 (configuration not stated),-3,0,-4,2,-1,x,x
CCOc1ccc(NC(=O)N2CCN(c3nc4ccccc4s3)CC2)cc1,30*,1,3,0,2,0,0
O=C(c1ccco1)N1CCN(Cc2ccc(Cl)cc2)CC1,21*,0,3,-1,5,0,88*
Cc1ccc(CN2CC(N3CCN(Cc4cccc(C)c4)CC3)CS2(=O)=O)cc1 (configuration not stated),31*,x,x,-1,4,0,11
COc1cccc(NC(=O)N(C)C[C@H]2OCc3cnnn3CCCC(=O)N([C@H](C)CO)C[C@@H]2C)c1,3,x,x,-1,3,x,x
COc1ccc(CN(C)CC(=O)Nc2ccccc2C(F)(F)F)cc1,-4,2,-3,-2,-2,x,x
COCC1CCCN(C(=O)c2cc(COc3cncc(Cl)c3)on2)C1 (configuration not stated),0,0,-4,-4,-8,x,x
COc1ccc(OC)c(NC(=O)CSc2nc3[nH]c(=O)cc(O)c3s2)c1,-2,2,18,7,-21,x,x
Cc1ccc(S(=O)(=O)NC(CC(=O)N2CCOCC2)c2ccco2)cc1 (configuration not stated),43*,-1,3,0,-2,-1,0
Nn1c(SCC(=O)Nc2ccc(OC(F)F)cc2)nnc1-c1ccco1,3,0,-6,1,0,x,x
O=C1CN(C(=O)NCC(=O)N[C@@H](Cc2ccccc2)C(=O)O)c2ccccc2N1,4,0,9,4,0,x,x
CCOC(=O)C1CCN(C(=O)CSCc2nc(-c3ccc(OCC)cc3)oc2C)CC1,16*,0,1,-1,4,0,0
CCCN(C(=O)c1cc(S(=O)(=O)N2CCCCCC2)ccc1OC)C1CCS(=O)(=O)C1 (configuration not stated),-1,1,-3,3,8,x,x
COc1ccc(NC(=O)N2CCC(C(=O)c3ccc4c(c3)OCCO4)CC2)cc1,17*,1,2,4,3,-1,-4
O=C1Cc2cc(S(=O)(=O)Nc3ccccc3Cl)cc3c2N1CCC3,6,0,2,-1,0,x,x
O=C(Cc1cccc(NC(=O)C2CCCN(C(=O)C3CCC3)C2)c1)Nc1ccc(C(=O)N2CCOCC2)cc1 (configuration not stated),29*,x,-6,-1,-3,-1,-6
SMILES,m5-HT2A agonist,NTR1 ag,Beta2AR agonist,Exocytosis inh,ABHD5-PLIN5 inh,MOR ag counter,m5-HT2A ag conf
CN(C)Cc1cc(C(F)(F)F)ccc1C(O)(c1ccccc1)c1ccccc1,2,x,24,17,5,x,x
Cc1cc(OC(C)C(=O)NCCCN2CCOCC2)c2c(C)c(C)c(=O)oc2c1 (configuration not stated),-3,1,-5,0,3,x,x
O=C(Nc1ccccc1)N1CCc2ccccc21,0,-2,-1,-4,1,x,x
COc1cc(C#N)ccc1OC(=O)c1cccc(S(=O)(=O)N2CCN(C)CC2)c1,18*,1,12,-9,4,-1,-6
COc1cccc(-c2n[nH]nc2C2=CC(=O)C[C@H](c3ccc(F)cc3)C2)c1,22*,x,x,3,1,0,0
COCCn1c(=O)[nH]c2cc(C(=O)N3CCN(c4cccc(C)c4C)CC3)ccc2c1=O,15*,0,3,2,-6,0,1
O=C(CCCN1C(=O)CSc2ncccc21)N1CCN(Cc2ccccc2)CC1,107*,1,11,4,-2,-1,-5
COc1ccc(NC(=O)CCCNC(=O)c2ccc(Cl)cc2)cc1S(=O)(=O)N1CCOCC1,15*,x,8,4,3,-1,-2
COc1cc(OC)c(/C=C2\C(=O)Nc3ccccc32)c(OC)c1,x,5,x,x,x,x,x
COc1ccc(N=C2S/C(=C\c3ccc(OCC(=O)O)cc3)C(=O)N2CCc2c[nH]c3ccccc23)cc1,0,2,16,2,-2,x,x
NC(=O)C1(NC(=O)[C@@H]2CC3(CC(c4cccc(NC(=O)[C@@H]5CCC(=O)N5)c4)=NO3)CN2C(=O)Cc2ccc(C(F)(F)F)cc2)CC1 (some centres not stated),20*,-2,-2,5,10,-1,-2
Cc1cc(NC(=O)C(C)SCC(=O)N(C)CC(=O)Nc2ccccc2C(F)(F)F)no1 (configuration not stated),-2,2,-8,6,3,x,x
CC(=NNS(=O)(=O)c1cccc([N+](=O)[O-])c1)c1ccc(-n2ccnc2)cc1,15*,2,-14,0,-5,-1,-5
COCCN(C(=O)COC(=O)c1nc(Cl)ccc1Cl)c1c(N)n(Cc2ccccc2)c(=O)[nH]c1=O,4,-1,-18,0,1,x,x
CN(c1ccc(C(=O)N2CCN(Cc3ccccc3)CC2)cc1)S(=O)(=O)c1ccc(Cl)cc1,15*,0,-9,3,11,0,64*
CCCCNC(=O)c1nc(-c2cc3ccccc3[nH]2)oc1-c1cccc(C(F)(F)F)c1,16*,x,x,-2,-8,0.7*,12
CCc1c(C)nc(N2CCN(c3ccccc3F)CC2)[nH]c1=O,20*,-2,10,-1,0,0.9*,4
O=C(NC1CCCc2ccccc21)C1CCCN(S(=O)(=O)c2cnc[nH]2)C1 (configuration not stated),11,-1,10,0,-1,x,x
Fc1ccc(CN2CCN(c3ncccn3)CC2)cc1,23*,0,9,-4,2,1.3*,142*
CC(=O)c1ccc(OCc2cc(C(=O)N(C)Cc3nc4c(C)cccc4[nH]3)no2)cc1,-5,1,-4,3,0,x,x
O=C(c1ccccc1F)N1CCCC(N2CCN(Cc3ccc4c(c3)OCO4)CC2)C1 (configuration not stated),-10,x,x,27,3,x,x
